Laboratory results taken from the supplement of paper PMC10646978.
± gives the standard deviation.

Key:
Details in all cases: modulator concentration 10 µM
[1] = test system: RAW-Dual (murine macrophage reporter line); assay: NF-kB reporter (SEAP) activity fold change vs agonist alone; higher = enhanced NF-kB activity
Procedure, shortened: (§1)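 Overnight stimulation with a PRR agonist followed pre-incubation for 1 hour at 37 °C with compound at 10 μM final. This was done in RAW-Dual murine macrophage reporter cells seeded at 50 000 per well in 384-well plates. NF-κB (SEAP, QUANTI-Blue absorbance at 620 nm) and IRF (Lucia luciferase, QUANTI-Luc luminescence) were read from the supernatant. Each reporter's fold change relative to the mean agonist-only control on the same plate was averaged over replicate plates.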

[2] = test system: RAW-Dual (murine macrophage reporter line); assay: IRF reporter (Lucia luciferase) activity fold change vs agonist alone; higher = enhanced IRF activity
Procedure, shortened: as §1

[3] = test system: RAW-Dual (murine macrophage reporter line); assay: viability score (confluency relative to resting cells, overnight) (fraction); higher = more viable, active = viable (0.7 or more)
Procedure, shortened: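 RAW-Dual macrophages in 384-well plates were exposed overnight to compound at 10 μM final. Confluency was imaged with IncuCyte, and two confluency masks were generated with IncuCyte software over all imaged wells. The viability score is confluency expressed relative to resting cells. Compounds were called viable if both masks exceeded 70% of resting cells.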

[4] = agonist: CpG ODN 1826 0.5 ug/mL

SMILES	NF-kB reporter [1, 4]	NF-kB reporter ([1]; agonist: LPS 0.1 ug/mL)	NF-kB reporter ([1]; agonist: MPLA […])	IRF reporter ([2]; agonist: 3'3'-cGAMP 10 ug/mL)	IRF reporter ([2]; agonist: LPS 0.1 ug/mL)	IRF reporter ([2]; agonist: MPLA […])	viability score [3]
OC(c1cc(C(F)(F)F)nc2c(C(F)(F)F)cccc12)C1CCCCN1 (stereo not given) [Prestw-126]	0.781 ± 0.051	0.973 ± 0.1	0.887 ± 0.059	1.13 ± 0.076	2.89 ± 0.33	1.75 ± 0.16	0.0879 (inactive)
O=c1c(-c2ccccc2)coc2cc(O)ccc12	1.2 ± 0.089	1.09 ± 0.11	1.13 ± 0.049	0.886 ± 0.051	1 ± 0.11	0.973 ± 0.097	1 (active)
C=C1c2cccc(O)c2C(=O)C2=C(O)[C@]3(O)C(=O)C(C(N)=O)=C(O)[C@@H](N(C)C)[C@@H]3[C@@H](O)[C@H]12.Cl	1.16 ± 0.29	0.985 ± 0.064	0.952 ± 0.07	0.914 ± 0.045	1.22 ± 0.23	1.14 ± 0.13	0.962 (active)
CCCc1nc2c(C)cc(-c3nc4ccccc4n3C)cc2n1Cc1ccc(-c2ccccc2C(=O)O)cc1	1.29 ± 0.18	1.16 ± 0.29	0.99 ± 0.073	0.997 ± 0.032	1.49 ± 0.28	1.06 ± 0.11	0.993 (active)
O=C(NCC(O)(c1ccccc1)C(F)(F)F)c1ccc(Br)o1 (stereo not given)	0.943 ± 0.054	0.86 ± 0.12	0.929 ± 0.036	0.858 ± 0.038	1.04 ± 0.065	1.05 ± 0.15	0.948 (active)
CC(C)(C)c1ccc(C(=O)Nc2nc3ccc([N+](=O)[O-])cc3s2)cc1	1.06 ± 0.085	1.05 ± 0.072	1 ± 0.035	1.04 ± 0.23	0.986 ± 0.074	1.1 ± 0.11	1 (active)
CC(C)NCC(O)COc1cccc2ccccc12.Cl (stereo not given)	0.858 ± 0.12	1.05 ± 0.13	1.03 ± 0.06	0.66 ± 0.051	1.21 ± 0.22	1.12 ± 0.29	0.984 (active)
CC1=C(C(=O)Nc2cccc(C)n2)C(c2ccsc2)C2=C(CC(C)(C)CC2=O)N1 (stereo not given)	1.04 ± 0.16	1.02 ± 0.057	0.996 ± 0.059	0.954 ± 0.04	1.2 ± 0.086	0.979 ± 0.12	1.01 (active)
Cc1ccc(Nc2ccc(NC(=O)C(C)C)cc2)nn1	0.988 ± 0.042	0.993 ± 0.082	1.11 ± 0.07	1.05 ± 0.048	1.2 ± 0.26	1.29 ± 0.44	0.981 (active)
Cc1cccc(OCCCSc2nc3ccccc3[nH]2)c1	0.919 ± 0.076	0.973 ± 0.11	1.14 ± 0.11	0.671 ± 0.021	1.28 ± 0.21	1.39 ± 0.24	0.949 (active)
Cl.N=C(N)NC(=O)c1nc(Cl)c(N)nc1N.O.O	0.856 ± 0.044	1.01 ± 0.087	1.05 ± 0.065	1.04 ± 0.048	1.2 ± 0.29	1.3 ± 0.46	0.984 (active)
COc1ccc(-c2[nH]c3ccccc3c2SCCNC(=O)c2ccccc2)cc1	1.12 ± 0.086	1.19 ± 0.072	1.29 ± 0.11	0.832 ± 0.035	1.42 ± 0.14	1.17 ± 0.12	0.966 (active)
Cc1cc(OCC(=O)NC2CC(C)(C)NC(C)(C)C2)ccc1Br	0.843 ± 0.1	1.03 ± 0.079	1.05 ± 0.043	0.952 ± 0.041	1.1 ± 0.079	1.55 ± 0.19	0.976 (active)
C=CCc1ccccc1OCC(O)CNC(C)C.Cl (stereo not given)	1 ± 0.24	0.957 ± 0.14	1.06 ± 0.072	0.809 ± 0.029	1.16 ± 0.24	1.07 ± 0.14	0.978 (active)
Cc1ccc(-n2ncc3c(SCC(=O)NC(C)(C)C)ncnc32)c(C)c1	1.01 ± 0.082	1.16 ± 0.1	1.05 ± 0.047	0.644 ± 0.026	0.95 ± 0.048	1.22 ± 0.18	0.996 (active)
CN1CCN2c3ncccc3Cc3ccccc3C2C1 (stereo not given)	0.912 ± 0.17	1.07 ± 0.22	1.71 ± 0.85	0.861 ± 0.036	1.42 ± 0.3	1.18 ± 0.21	0.998 (active)
COCC(=O)N1CCC2(CC1)NC(=O)N(Cc1ccc(Cl)cc1)C2=O	0.764 ± 0.18	1.05 ± 0.075	1.05 ± 0.091	0.995 ± 0.05	1.02 ± 0.12	1.15 ± 0.28	1 (active)
O=C(O)CCC(=O)Nc1ccc(Br)cn1	1.17 ± 0.098	1.02 ± 0.066	1.02 ± 0.04	1.02 ± 0.19	1.12 ± 0.14	0.938 ± 0.27	0.997 (active)

SMILES	NF-kB reporter [1, 4]	NF-kB reporter ([1]; agonist: LPS 0.1 ug/mL)	NF-kB reporter ([1]; agonist: MPLA […])	IRF reporter ([2]; agonist: 3'3'-cGAMP 10 ug/mL)	IRF reporter ([2]; agonist: LPS 0.1 ug/mL)	IRF reporter ([2]; agonist: MPLA […])	viability score [3]
Fc1ccc(Nc2nc(NN=Cc3ccccc3Cl)nc(N3CCCCC3)n2)cc1	1.02 ± 0.17	1.26 ± 0.13	1.4 ± 0.31	0.992 ± 0.071	1.1 ± 0.19	1.48 ± 0.24	0.961 (active)
Cc1oncc1C(=O)Nc1ccc(C(F)(F)F)cc1	2.06 ± 0.4	1.1 ± 0.16	1.09 ± 0.071	1.31 ± 0.045	1.12 ± 0.29	2.03 ± 0.2	0.357 (inactive)
O=C(/C=C/c1cccc(S(=O)(=O)Nc2ccccc2)c1)NO	2.21 ± 0.11	1.73 ± 0.14	2.67 ± 0.12	0.0696 ± 0.0082	0.285 ± 0.017	0.404 ± 0.12	0.0713 (inactive)
COc1cc(C(=O)Nc2ccc(-c3ccc(N4CCC(C)CC4)nn3)cc2)cc(OC)c1OC	0.862 ± 0.1	0.879 ± 0.073	0.754 ± 0.12	1.02 ± 0.087	1.26 ± 0.11	1.59 ± 0.12	0.913 (active)
Cc1[nH]c(/C=C2\C(=O)Nc3ccccc32)c(C)c1CCC(=O)O	0.716 ± 0.18	0.853 ± 0.11	0.812 ± 0.048	0.618 ± 0.021	0.956 ± 0.24	0.98 ± 0.18	0.993 (active)
Cc1cc(OCC(=O)NCCn2nc(C3CC3)ccc2=O)cc(C)c1Cl	0.861 ± 0.2	1 ± 0.055	1.01 ± 0.064	0.956 ± 0.039	0.823 ± 0.14	1.01 ± 0.26	0.778 (active)
CC(C)(C)c1ccc(=O)n(CC2CN(S(C)(=O)=O)C2)n1	0.983 ± 0.097	1.13 ± 0.095	0.918 ± 0.092	1.02 ± 0.058	1.15 ± 0.1	1.1 ± 0.34	1.01 (active)
Cc1cc(C(=O)NNCc2ccccc2)no1 [Prestw-795]	1.09 ± 0.18	1.18 ± 0.11	0.992 ± 0.076	0.958 ± 0.026	1.06 ± 0.24	1.29 ± 0.14	0.997 (active)
CNC1(C)C2CCC(C2)C1(C)C.Cl (stereo not given)	0.914 ± 0.23	0.931 ± 0.058	0.961 ± 0.061	0.911 ± 0.078	1.1 ± 0.24	1.06 ± 0.12	1 (active)
O=c1sn(-c2cccc3ccccc23)c(=O)n1Cc1ccccc1	0.647 ± 0.1	0.501 ± 0.15	0.653 ± 0.044	0.473 ± 0.016	0.441 ± 0.14	0.81 ± 0.12	0.181 (inactive)
COC(=O)C1=C(C)NC(C)=C(C(=O)OC)C1c1c(F)cccc1Cl	0.828 ± 0.067	1.27 ± 0.072	1.42 ± 0.092	1.1 ± 0.04	1.17 ± 0.11	1.2 ± 0.23	0.979 (active)
CCOC(=O)C1=C(C)NC2=C(C(=O)CC(C)(C)C2)C1c1ccccc1Br (stereo not given)	0.993 ± 0.096	1.07 ± 0.059	0.934 ± 0.056	0.898 ± 0.022	1.32 ± 0.19	0.975 ± 0.2	1.02 (active)
O=C(Cn1nc(S(=O)(=O)c2cccc(F)c2)ccc1=O)N1CCc2ccccc2C1	1.03 ± 0.097	1.07 ± 0.085	0.921 ± 0.053	1.02 ± 0.051	1.29 ± 0.1	1.14 ± 0.21	1 (active)
CCCCC(=O)N(Cc1ccc(-c2ccccc2-c2nn[nH]n2)cc1)[C@H](C(=O)O)C(C)C	1.04 ± 0.16	1.03 ± 0.15	0.903 ± 0.05	0.589 ± 0.054	0.855 ± 0.14	0.704 ± 0.12	0.996 (active)
NC(=O)c1ncn([C@@H]2O[C@H](CO)[C@@H](O)[C@H]2O)c1O	0.723 ± 0.23	1.08 ± 0.069	0.898 ± 0.05	1.02 ± 0.085	1.04 ± 0.086	1.16 ± 0.094	0.998 (active)
CN1CCN(CCCN2c3ccccc3Sc3ccc(S(=O)(=O)N(C)C)cc32)CC1 [Prestw-149]	0.413 ± 0.053	0.958 ± 0.052	1.82 ± 0.044	0.936 ± 0.051	0.851 ± 0.078	1.55 ± 0.16	0.149 (inactive)
CNC1CCCN(c2c(F)cc3c(=O)c(C(=O)O)cn(C4CC4)c3c2OC)C1 (stereo not given)	0.783 ± 0.095	0.821 ± 0.04	1.12 ± 0.16	1.02 ± 0.048	1.35 ± 0.094	1.43 ± 0.14	0.999 (active)
